Laboratory results taken from PubChem BioAssay (NCATS).
Records with an inconclusive call do not appear. Active and inactive are the calls of the source. Calls come from the whole dose curve; as a rule, active = well fitted cell-killing curve with a large enough effect; inconclusive = small, poorly fitted or top-dose-only effect, or effect the other way; inactive = flat fitted curve, though single readings scatter.

Columns and labels:
Assay in all cases: Primary qHTS to identify gynecologic anti-cancer compounds using libraries of approved drugs and bioactive compounds (AID 1345084); note: nearly all actives have a fitted effect of over 55% in size
[1] = system: C33A; details: Gynecologic cancer cell panel viability, ATPlite luminescence, 48 h; series mostly up to 57.5 µM
Method in brief: (§1)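 Cell viability after 48 h drug treatment, ATPlite luminescence readout; five doses.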

[2] = system: CAOV3; details: Gynecologic cancer cell panel viability, ATPlite luminescence, 48 h; series mostly up to 57.5 µM
Method in brief: as §1

[3] = system: CASKI; details: Gynecologic cancer cell panel viability, ATPlite luminescence, 48 h; series mostly up to 57.5 µM
Method in brief: as §1

[4] = system: Es-2; details: Gynecologic cancer cell panel viability, ATPlite luminescence, 48 h; series mostly up to 57.5 µM
Method in brief: as §1

[5] = system: HeLa; details: Gynecologic cancer cell panel viability, ATPlite luminescence, 48 h; series mostly up to 57.5 µM
Method in brief: as §1

[6] = system: Hek293T; details: Gynecologic cancer cell panel viability, ATPlite luminescence, 48 h, control line for the selectivity index; series mostly up to 57.5 µM
Method in brief: as §1

[7] = system: JEG-3; details: Gynecologic cancer cell panel viability, ATPlite luminescence, 48 h; series mostly up to 57.5 µM
Method in brief: as §1

[8] = system: OV90; details: Gynecologic cancer cell panel viability, ATPlite luminescence, 48 h; series mostly up to 57.5 µM
Method in brief: as §1

[9] = system: PA-1; details: Gynecologic cancer cell panel viability, ATPlite luminescence, 48 h; series mostly up to 57.5 µM
Method in brief: as §1

[10] = system: SKOV3; details: Gynecologic cancer cell panel viability, ATPlite luminescence, 48 h; series mostly up to 57.5 µM
Method in brief: as §1

[11] = system: Tov-21-G; details: Gynecologic cancer cell panel viability, ATPlite luminescence, 48 h; series mostly up to 57.5 µM
Method in brief: as §1

[12] = system: Tov112D; details: Gynecologic cancer cell panel viability, ATPlite luminescence, 48 h; series mostly up to 57.5 µM
Method in brief: as §1
% is set by controls: 0 for no effect and ±100 for the full control effect.

COc1ccc2nc(S(=O)(=O)Cc3ncc(C)c(OC)c3C)[nH]c2c1
inactive: Potency [1] | Potency [2] | Potency [3] | Potency [4] | Potency [5] | Potency [6] | Potency [7] | Potency [8] | Potency [9] | Potency [10] | Potency [11] | Potency [12]

O=C1CSc2ccccc2N1Cc1cccc(C(F)(F)F)c1
inactive: Potency [1] | Potency [2] | Potency [3] | Potency [4] | Potency [5] | Potency [6] | Potency [7] | Potency [8] | Potency [9] | Potency [10] | Potency [11] | Potency [12]

Cc1noc(-c2ccc(-c3ccc(CC(=O)O)cc3)cc2)c1NC(=O)O[C@H](C)c1ccccc1
inactive: Potency [1] | Potency [2] | Potency [3] | Potency [4] | Potency [5] | Potency [6] | Potency [7] | Potency [8] | Potency [9] | Potency [10] | Potency [11] | Potency [12]

C[C@@H]1CN(Cc2ncccn2)C[C@H]1c1nc2c(cnn2C2CCOCC2)c(=O)[nH]1
inactive: Potency [1] | Potency [2] | Potency [3] | Potency [4] | Potency [5] | Potency [6] | Potency [7] | Potency [8] | Potency [9] | Potency [10] | Potency [11] | Potency [12]

C/C=C/C(O)C1OC(=O)CC1Nc1ccc(C(=O)O)cc1 (stereo unspecified)
inactive: Potency [1] | Potency [2] | Potency [3] | Potency [4] | Potency [5] | Potency [6] | Potency [7] | Potency [8] | Potency [9] | Potency [10] | Potency [11] | Potency [12]

C=C(CO[C@@H]1O[C@H](CO[C@@H]2OC[C@](O)(CO)[C@H]2O)[C@@H](O)[C@H](O)[C@H]1O)C1Cc2cc(C(C)=O)ccc2O1 (stereo partly specified)
inactive: Potency [1] | Potency [2] | Potency [3] | Potency [4] | Potency [5] | Potency [6] | Potency [7] | Potency [8] | Potency [9] | Potency [10] | Potency [11] | Potency [12]

CCCC(=O)O[C@@H]1[C@@H]2[C@@H](OC(C)=O)[C@]3(C)C(=O)[C@H]4[C@@H](OC(C)=O)C(C)(C)C[C@H]4[C@]3(C)C(=O)[C@@]2(OC(C)=O)C[C@@H]1C
inactive: Potency [1] | Potency [2] | Potency [3] | Potency [4] | Potency [5] | Potency [6] | Potency [7] | Potency [8] | Potency [9] | Potency [10] | Potency [11] | Potency [12]

CC1CCCCN1S(=O)(=O)c1ccc(N2CCCC2=O)cc1 (stereo unspecified)
inactive: Potency [1] | Potency [2] | Potency [3] | Potency [4] | Potency [5] | Potency [6] | Potency [7] | Potency [8] | Potency [9] | Potency [10] | Potency [11] | Potency [12]

CC1(C)CC[C@]2(C(=O)O[C@@H]3O[C@H](CO)[C@@H](O)[C@H](O)[C@H]3O)CC[C@]3(C)C(=CCC4[C@@]5(C)C[C@@H](O)[C@H](O)[C@](C)(C=O)C5CC[C@]43C)[C@@H]2[C@@H]1O (stereo partly specified)
inactive: Potency [1] | Potency [2] | Potency [3] | Potency [4] | Potency [5] | Potency [6] | Potency [7] | Potency [8] | Potency [9] | Potency [10] | Potency [11] | Potency [12]

COC(=O)CC1CC(c2ccc(O)cc2)=NO1 (stereo unspecified)
inactive: Potency [1] | Potency [2] | Potency [3] | Potency [4] | Potency [5] | Potency [6] | Potency [7] | Potency [8] | Potency [9] | Potency [10] | Potency [11] | Potency [12]

CC1OC(O[C@H]2CC[C@@]3(C)C(CC[C@]4(C)C3CC=C3C5CC(C)(C)CC[C@]5(C(=O)OC5OC(CO)C(OC6OC(COC7OCC(O)C(O)C7O)C(O)C(O)C6O)C(O)C5O)CC[C@]34C)C2(C)C)C(O)C(O)C1OC1OCC(OC2OCC(O)C(O)C2O)C(O)C1O (stereo partly specified)
inactive: activity change, negative = cytotoxicity [1] 24.4% [at 6.55 µM] | activity change, negative = cytotoxicity [2] 3.53% [at 6.55 µM] | activity change, negative = cytotoxicity [3] -2% [at 6.55 µM] | activity change, negative = cytotoxicity [4] 0.974% [at 6.55 µM] | activity change, negative = cytotoxicity [5] -5.59% [at 6.55 µM] | activity change, negative = cytotoxicity [6] 2.21% [at 6.55 µM] | activity change, negative = cytotoxicity [7] 7.58% [at 6.55 µM] | activity change, negative = cytotoxicity [8] 5.67% [at 6.55 µM] | activity change, negative = cytotoxicity [9] -4.41% [at 6.55 µM] | activity change, negative = cytotoxicity [10] 5.68% [at 6.55 µM] | activity change, negative = cytotoxicity [11] -0.908% [at 6.55 µM] | activity change, negative = cytotoxicity [12] -13.2% [at 6.55 µM]

CC1(C)C2CC=C(COC3OC(COC4OCC(O)(CO)C4O)C(O)C(O)C3O)C1C2 (stereo unspecified)
inactive: Potency [1] | Potency [2] | Potency [3] | Potency [4] | Potency [5] | Potency [6] | Potency [7] | Potency [8] | Potency [9] | Potency [10] | Potency [11] | Potency [12]

CNS(=O)(=O)CC1CCC(N(C)c2ncnc3[nH]ccc23)CC1 (stereo unspecified)
inactive: Potency [1] | Potency [2] | Potency [3] | Potency [4] | Potency [5] | Potency [6] | Potency [7] | Potency [8] | Potency [9] | Potency [10] | Potency [11] | Potency [12]
